Structures are written as SMILES. Counter-ions that a name gives are not always drawn.
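Note: purified Escherichia coli-expressed rice kinase domain construct.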

This assay relates to LOC_OS04G57630-cb004. Briefly: thermal shift delta Tm vs DMSO control; higher = stronger stabilization (binding). The note with it: 12.5 µM; protein concentration 2 µM. The method in brief: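 Thermal shift values come from differential scanning fluorimetry on purified rice kinase domains made in E. coli, with melting temperatures obtained from Boltzmann fits. Samples of 19.5 μl held 2 μM kinase, 100 mM potassium phosphate pH 7.5, 150 mM NaCl, 10% glycerol, 5 × SYPRO Orange and compound in DMSO, and were heated from 25°C to 95°C at 0.05°C/s. Each shift is a triplicate mean relative to the DMSO-only protein sample.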
For `CCn1c(=O)c(-c2ccc(-c3cncs3)cc2Cl)cc2cnc(Nc3ccc(N4CCN(C)CC4)cc3)nc21`, the “thermal shift delta Tm” value came out at 0.31 °C.

As for `CNC(=O)c1cccc(-c2ccc3c(N4CCOC[C@@H]4C)nc(N4CCOC[C@@H]4C)nc3n2)c1` [Vistusertib (AZD2014)], the “thermal shift delta Tm” value is -0.14 °C.

Take `CC(C)S(=O)(=O)c1ccc2nccc(Nc3ccc4scnc4c3)c2c1`: the “thermal shift delta Tm” value came to 2.51 °C.

For the compound `Cn1cc(-c2ccc3ncc(Cc4ccc5ncccc5c4)n3n2)cn1`, the “thermal shift delta Tm” value amounted to 1.12 °C.

Turning to `N#Cc1ccc2ncnc(NCCc3ccccc3)c2c1` [Senexin A], the “thermal shift delta Tm” value came to 0.34 °C.

Consider `O=C1NC(=O)/C(=C/c2ccc3nccc(-c4ccncc4)c3c2)S1`, for which the “thermal shift delta Tm” value stood at 1.23 °C.

With `Cn1cnc2c(F)c(Nc3ccc(Br)cc3F)c(C(=O)NOCCO)cc21`, the “thermal shift delta Tm” value turned out to be 0.45 °C.

`Cc1cc(Nc2ncc(Cl)c(Nc3ccccc3S(=O)(=O)C(C)C)n2)c(OC(C)C)cc1C1CCNCC1` [Ceritinib (LDK378)]: the “thermal shift delta Tm” value came out at 0.2 °C.

`Cc1nc2ccc(-n3ncc(C(=O)c4cc5ccccc5[nH]4)c3N)cc2[nH]1`: the “thermal shift delta Tm” value is -0.26 °C.

For the compound `C=C[C@@](C)(/C=C/c1ccc(O)cc1)CCC=C(C)C` [Bakuchiol], the “thermal shift delta Tm” value worked out at 0.09 °C.

Turning to `C=CC(=O)Nc1cccc(Nc2nc(Nc3ccc(N4CCN(C(C)=O)CC4)cc3OC)ncc2C(F)(F)F)c1` [Rociletinib (CO-1686, AVL-301)], the “thermal shift delta Tm” value came out at 0.55 °C.

`CCCS(=O)(=O)Nc1ccc(F)c(C(=O)c2c[nH]c3ncc(-c4ccc(Cl)cc4)cc23)c1F` [Vemurafenib (PLX4032, RG7204)]: the “thermal shift delta Tm” value turned out to be 0.61 °C.

Take `COc1cc(OC)c(C=C2C(=O)Nc3ccccc32)c(OC)c1`: the “thermal shift delta Tm” value was found to be 0.1 °C.

In the case of `CCN(CC)CCCC(C)Nc1nc(C)cc(Nc2ccc3nc(C)cc(N)c3c2)n1` (stereo not drawn), the “thermal shift delta Tm” value was -0.27 °C.

As for `CN1CC(O)C2=C/C(=N/NC(N)=O)C(=O)C=C21` (stereo not drawn) [Carbazochrome], the “thermal shift delta Tm” value is -0.07 °C.

`Cc1cc(Nc2cc(N3CCN(C)CC3)nc(/C=C/c3ccccc3)n2)n[nH]1`: the “thermal shift delta Tm” value was 3.73 °C.

As to `Cc1ccc(NC(=O)Nc2cc(C(F)(F)F)ccc2F)cc1Nc1ccc2c(c1)NC(=O)/C2=C\c1ccc[nH]1`, the “thermal shift delta Tm” value was found to be 0.83 °C.

For the compound `CO[C@H]1C[C@@H]2CC[C@@H](C)[C@@](O)(O2)C(=O)C(=O)N2CCCC[C@H]2C(=O)O[C@H]([C@H](C)C[C@@H]2CC[C@@H](O)[C@H](OC)C2)CC(=O)[C@H](C)/C=C(\C)[C@@H](O)[C@@H](OC)C(=O)[C@H](C)C[C@H](C)/C=C/C=C/C=C/1C` [Rapamycin (Sirolimus)], the “thermal shift delta Tm” value is -0.27 °C.

On to `C[S+]([O-])c1ccc(-c2nc(-c3ccc(F)cc3)c(-c3ccncc3)[nH]2)cc1` (stereo not drawn), for which the “thermal shift delta Tm” value came out at 0.89 °C.

Take `CO[C@H]1CC[C@H](N2C(=O)CNc3ncc(-c4ccc(C(C)(C)O)nc4)nc32)CC1`: the “thermal shift delta Tm” value was -0.07 °C.

Regarding `O=C(Nc1ccccc1C(=O)NC1CCCCNC1=O)c1cc2ccccc2s1` (stereo not drawn), the “thermal shift delta Tm” value was found to be 0.09 °C.

For `CCN1CCN(Cc2ccc(-c3cc4c(N[C@H](C)c5ccccc5)ncnc4[nH]3)cc2)CC1`, the “thermal shift delta Tm” value is 0.95 °C.

Turning to `Cc1cnc(NC(=O)Nc2cc(Br)c(C)cc2OC[C@@H]2CNCCO2)cn1`, the “thermal shift delta Tm” value is 0.36 °C.

Take `Cc1ccc(NC(=O)c2ccc(CN3CCN(C)CC3)cc2)cc1Nc1nccc(-c2cccnc2)n1` [Imatinib Mesylate (STI571)]: the “thermal shift delta Tm” value came out at 0.35 °C.

For `NC(=O)c1ccc(N(C(N)=O)c2c(F)cccc2F)nc1-c1ccc(F)cc1F`, the “thermal shift delta Tm” value came out at 0.21 °C.

For the compound `Cc1nc(-c2cn3c(n2)-c2ccc(-c4cnn(C(C)(C)C(N)=O)c4)cc2OCC3)n(C(C)C)n1` [Taselisib (GDC 0032)], the “thermal shift delta Tm” value was 0.16 °C.

As to `COc1cc(N2CCC(N(C)C)CC2)ccc1Nc1ncc(Cl)c(Nc2ccccc2P(C)(C)=O)n1`, the “thermal shift delta Tm” value was 2.89 °C.

Turning to `COc1cc2c(Nc3ccc(NC(=O)c4ccccc4)cc3)ncnc2cc1OCCCN1CCOCC1`, the “thermal shift delta Tm” value came out at 1.89 °C.

Consider `CNC(=O)c1cc(Oc2ccc(NC(=O)Nc3cc(C(C)(C)C)nn3-c3ccc4ncccc4c3)c(F)c2)ccn1` [Rebastinib (DCC-2036)], for which the “thermal shift delta Tm” value came out at 10.4 °C.

For `CC(C)(CO)n1cc(C(=O)c2cncc(NC(=O)Cc3ccc(Cl)cn3)c2)c2cnc(N)nc21`, the “thermal shift delta Tm” value came to 0.34 °C.

Regarding `CS(=O)(=O)N1CCN(Cc2cc3nc(-c4cccc5[nH]ncc45)nc(N4CCOCC4)c3s2)CC1` [Pictilisib (GDC-0941)], the “thermal shift delta Tm” value was -0.38 °C.

Take `C[C@@H]1COC(Nc2ccc3ncnc(Nc4ccc(OCc5nccs5)c(Cl)c4)c3c2)=N1` [Varlitinib]: the “thermal shift delta Tm” value stood at 1.38 °C.

Turning to `COc1cc(Nc2ncc(F)c(Nc3ccc4c(n3)NC(=O)C(C)(C)O4)n2)cc(OC)c1OC`, the “thermal shift delta Tm” value was determined as 1.55 °C.

As to `CC(C)n1nc(-c2ccc3oc(N)nc3c2)c2c(N)ncnc21`, the “thermal shift delta Tm” value came to 0.37 °C.

For the compound `Cc1cc(NC(=O)c2cccc(NC(=O)/C=C/CN(C)C)c2)ccc1Nc1nccc(-c2cccnc2)n1`, the “thermal shift delta Tm” value was 7.66 °C.

Take `Nc1nccc(Oc2ccc(NC(=O)c3c[nH]cc(-c4ccc(F)cc4)c3=O)cc2F)c1Cl`: the “thermal shift delta Tm” value is 1.51 °C.

As to `COc1ccc(/C=C/C(=O)C2(C(=O)/C=C/c3ccc(OC)c(OC)c3)CCCCC2)cc1OC`, the “thermal shift delta Tm” value was -0.06 °C.

Turning to `CC(C)CC(=O)Nc1n[nH]c2c1CN(C(=O)C1CCN(C)CC1)C2(C)C`, the “thermal shift delta Tm” value turned out to be 0.48 °C.

The values are drawn from the supplement of paper PMC9694430.
